Experimental data: PubChem BioAssay AID485346 (Sanford-Burnham Center for Chemical Genomics, 2010)
The whole screen tested about 330,000 compounds, of which about 10,000 (3%) were called active. This is one part of a sample in which actives are shown more often than they occur. Unmarked numbers belong to inactive results.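 The calls were made as follows: active = inhibition of at least 50% at 8 µM in the primary screen; inactive = the rest.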

Biological target: Protein Mdm4 (Homo sapiens) + E3 ubiquitin-protein ligase Mdm2 (Homo sapiens) (UniProt O15151+Q00987)
Experiment: inhibitors of human Mdm2-MdmX association, primary screen, cell-based, luminescence, split luciferase, SaOS-2, uHTS (AID 485346)
Conditions: SaOS-2 split-luciferase Mdm2/MdmX complementation, at 8 µM, hits give high values

Chain of Protein Mdm4 (Homo sapiens) + E3 ubiquitin-protein ligase Mdm2 (Homo sapiens) (O15151 whole entry, looked up): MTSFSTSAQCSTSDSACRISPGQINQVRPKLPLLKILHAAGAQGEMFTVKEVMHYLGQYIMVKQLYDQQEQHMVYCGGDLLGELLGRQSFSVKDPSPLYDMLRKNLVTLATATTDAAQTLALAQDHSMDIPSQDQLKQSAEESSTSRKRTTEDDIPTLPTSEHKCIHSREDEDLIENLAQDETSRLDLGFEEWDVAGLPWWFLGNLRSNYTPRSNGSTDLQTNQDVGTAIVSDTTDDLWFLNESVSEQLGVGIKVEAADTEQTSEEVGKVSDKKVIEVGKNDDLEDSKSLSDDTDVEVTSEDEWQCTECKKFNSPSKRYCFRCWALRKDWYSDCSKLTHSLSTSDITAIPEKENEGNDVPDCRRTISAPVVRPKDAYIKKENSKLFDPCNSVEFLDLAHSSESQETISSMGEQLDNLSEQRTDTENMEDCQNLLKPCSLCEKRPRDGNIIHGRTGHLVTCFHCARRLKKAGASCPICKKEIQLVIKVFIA
Chain of Protein Mdm4 (Homo sapiens) + E3 ubiquitin-protein ligase Mdm2 (Homo sapiens) (Q00987 whole entry, looked up): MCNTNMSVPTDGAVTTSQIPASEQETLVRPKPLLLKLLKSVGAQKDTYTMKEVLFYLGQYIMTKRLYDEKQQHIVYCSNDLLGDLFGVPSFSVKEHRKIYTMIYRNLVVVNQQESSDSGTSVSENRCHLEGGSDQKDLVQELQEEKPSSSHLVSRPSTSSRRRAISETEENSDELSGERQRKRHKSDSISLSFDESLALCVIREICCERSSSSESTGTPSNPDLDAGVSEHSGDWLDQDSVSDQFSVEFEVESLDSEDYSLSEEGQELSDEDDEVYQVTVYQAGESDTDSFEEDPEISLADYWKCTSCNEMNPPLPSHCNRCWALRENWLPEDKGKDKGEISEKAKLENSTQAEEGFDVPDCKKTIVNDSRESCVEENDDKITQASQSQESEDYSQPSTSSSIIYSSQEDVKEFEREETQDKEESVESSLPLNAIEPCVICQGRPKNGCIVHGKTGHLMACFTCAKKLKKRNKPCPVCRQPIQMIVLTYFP

Row | SMILES | inhibition
1 | Cn1cc(S(=O)(=O)N2CCN(c3ccc(F)cc3)CC2)c(=O)n(C)c1=O | 8.49%
2 | CCOc1ccccc1C1C(C(=O)OC)=CN(C)C=C1C(=O)OC | 8.07%
3 | COc1cc(NS(=O)(=O)c2ccc3ccccc3c2)c2ncccc2c1 | 94.8% (active)
4 | COc1ccc(C(=O)OCc2cc(=O)n3ccsc3n2)cc1F | 2.88%
5 | COc1ccccc1/C=N\Nc1cc(C)nc(-n2nc(C)cc2C)n1 | 57.4% (active)
6 | Nc1nc(NC(=O)/C=C/c2ccc(F)cc2)nn1-c1ccccc1 | 36.3%
7 | COc1ccc(OCC(=O)NNC(=O)C2CCC2)cc1 | 4.55%
8 | CCOC(=O)C1(CCOc2ccccc2)CCN(Cc2ccc(C#CCCO)cc2)CC1 | 27.4%
9 | COc1ccc(-n2nc3c(N4CCC(C(=O)NCc5ccccc5)CC4)nnc(C)c3c2C)cc1 | 40.9%
10 | CCCCn1c(-c2cccc(C)c2)nc2cc3[nH]c(=O)c(C(C)C)nc3cc21 | 55.1% (active)
11 | O=C(COc1ccccc1F)Nc1nc(-c2ccccn2)cs1 | 72.2% (active)
12 | COc1ccc(C(C(=O)NC2CCCC2)N(CCCO)C(=O)Cn2nnc(-c3ccc(C)o3)n2)cc1 (centres undefined) | -6.39%
13 | CC(OC(=O)CNC(=O)c1ccc(Cl)c([N+](=O)[O-])c1)C(=O)NCc1ccco1 (centres undefined) | 27.3%
14 | COc1ccc(NC(=O)[C@H](NC(=O)[C@@H]2Cc3ccccc3CN2)c2ccccc2)cc1 | -1.06%
15 | CC(C)c1cc(C(=O)N/N=C/C(Br)=C/c2ccccc2)n[nH]1 | 66.1% (active)
16 | COc1ccc(CN2CN(C(C)C)CSC2=S)cc1 | 63.7% (active)
17 | COc1ccc(C(C)=O)cc1CSc1nc2nc(C)cc(C)n2n1 | -8.43%
18 | COc1cc(SC)ccc1C(=O)Nc1cc(C)ccn1 | -133%
19 | COc1ccc(-n2c(O)c(C=NCC(c3ccco3)N3CCCC3)c3ccccc3c2=O)cc1OC (centres undefined) | 15.6%
20 | CCOC(=O)[C@H]1[C@H]2COc3ccc(OC)cc3[C@@H]2N2C(=O)c3ccc(F)cc3NC(=O)[C@@]12C | 17.8%
21 | CCN(C(=O)CSc1nnnn1-c1ccc(OC)cc1)C1CCS(=O)(=O)C1 (centres undefined) | -4.86%
22 | COc1ccc(C(=O)NC(=S)NNC(=O)c2c(-c3ccccc3)noc2C)cc1 | 14.7%
23 | O=C(Nc1ccc2c(c1)OCCO2)C1CCCN(c2ncccn2)C1 (centres undefined) | -64.3%

Row | SMILES | inhibition
24 | CCNS(=O)(=O)c1ccc(NC(=O)Nc2cccc(C(F)(F)F)c2)cc1 | 52.6% (active)
25 | COc1ccc(CCNc2ncnc3nc[nH]c23)cc1OC | 18.1%
26 | C=CCNC(=O)/C(=C\c1cccc([N+](=O)[O-])c1)NC(=O)c1ccccc1 | 22.1%
27 | CCCCCCCCCCOC(=O)Cn1c(COc2ccc(C)cc2)[n+](C)c2ccccc21 | 91.9% (active)
28 | CC(C)(Oc1ccc(C2CC2(Cl)Cl)cc1)C(=O)O (centres undefined) | 26.9%
29 | CC(=O)NCC(=O)N1CCC(n2nccc2NC(=O)CCCc2ccccc2)CC1 | -4.94%
30 | O=C(Nc1nnc(-c2ccccc2)o1)c1cc(-c2cccs2)nc2ccccc12 | 51% (active)
31 | Cc1ccc(NC(=O)c2cccc(S(=O)(=O)N3CCCc4ccccc43)c2)nc1 | 2.43%
32 | C=CCOc1ccc(C(=O)Nc2ccccc2C(=O)N2CCCC2)cc1 | 2.51%
33 | Cc1cccc(C(=O)Nc2ccc(CC(=O)O)cc2)c1 | -7.55%
34 | CNC(=S)N/N=C/c1ccc(N2CCOCC2)s1 | -16.1%
35 | OC(CNCc1ccc2c(c1)OCO2)COc1ccccc1 (centres undefined) | -15.2%
36 | Cc1onc(-c2ccc(Cl)cc2)c1-c1ccnn1S(=O)(=O)c1ccc(Cl)cc1 | 16.6%
37 | COc1ccc(-c2n[nH]c(C)c2-c2ccccc2OC)c(O)c1 | 38.6%
38 | CN(Cc1ccccc1)S(=O)(=O)c1nnc(NC(=O)c2ccccc2F)s1 | -3.09%
39 | O=[N+]([O-])c1cccc2ncccc12 | 10.6%
40 | CC(=O)N(CCCN(C)C)c1nc2ccc(C)cc2s1 | -16.8%
41 | COc1ccc(/C=C2\SC(=S)N(CCC(=O)Nc3cccc(C(=O)O)c3)C2=O)cc1OC | 0.635%
42 | CCNC(=O)N(CC)C[C@H]1N[C@@](CC)(C(=O)OC)[C@H]2C(=O)N(Cc3ccccc3)C(=O)[C@@H]12 | 13.8%
43 | COc1ccc(C)cc1NC(=O)c1cc(-c2ccccc2)nc2c1cnn2C(C)C | 11.5%
44 | CC(C)(C)NC(=O)NC(=O)CN1CCC(Cc2ccccc2)CC1 | 12%
45 | O=C(CC1SC(N2CCCC2)=NC1=O)Nc1ccc(C(=O)NCCc2ccc(F)cc2)cc1 (centres undefined) | 33.7%
46 | CC(Oc1ccc2ccccc2c1)C(=O)NNC(=S)NC(=O)c1ccco1 (centres undefined) | 19.6%

Row | SMILES | inhibition
47 | COC(=O)CCCCCN1C(=O)NC(c2ccc(-c3ccccc3)cc2)C(C(=O)OCc2ccccc2)=C1C (centres undefined) | 22.2%
48 | N#CC1=C(N)Oc2cc(O)ccc2C1C1CCCCC1 (centres undefined) | 64.7% (active)
49 | C=CCn1c(=S)[nH]c2nc3c(cc2c1=O)COC(C)(C)C3 | -32.6%
50 | Cc1cccc(-n2ncc(Cl)c(Cl)c2=O)c1 | 100% (active)
51 | COc1cccc(NC(=O)CSc2nnc(C3CCCCC3)n2N)c1 | 18.3%
52 | CC(C)Nc1ncnc2c1nnn2Cc1ccccc1 | -2.35%
53 | COc1ccc(Br)cc1C(=O)Nc1cccc(C)c1C | -15.3%
54 | Clc1ccc(C[n+]2cc(-c3ccc(Cl)cc3)n3c2CCC3)cc1 | 31.8%
55 | Cc1nn(C)c(Cl)c1CN1CCC(n2nccc2NC(=O)C2CCCC2)CC1 | 12.6%
56 | COc1cc(OC)cc(-c2sc3ccc(OC)cc3c2-c2ccc3cc[nH]c3c2)c1 | 13.6%
57 | Cc1ccc(-n2c(SCC(=O)NCCC3=CCCCC3)nc3n[nH]c(C)c3c2=N)cc1Cl | 28.5%
58 | Cc1cc2oc(C(=O)Nc3c(C)n(C)n(-c4ccccc4)c3=O)c(C)c2cc1Cl | 23.4%
59 | CCOC(=O)c1ccc(NC(=O)c2nc[nH]c2C(=O)NCc2ccccc2)cc1 | 33.2%
60 | Cc1ccc(S(=O)(=O)N(Cc2ccccc2)c2ccccn2)cc1[N+](=O)[O-] | 23.2%
61 | CC(C)C(=O)Nc1cccc(C(=O)Nc2ccc3c(c2)OCO3)c1 | -105%
62 | CCOC(=O)c1ccc(NC(=O)c2c(N)n(C)c(=O)[nH]c2=O)cc1 | 5.07%
63 | Cc1cccc2sc(N(CCCN(C)C)C(=O)CCS(=O)(=O)c3ccccc3)nc12 | 98.7% (active)
64 | COc1c(C)c2c(c(O)c1C/C=C(\C)CCC(=O)O)C(=O)OC2 | 97.1% (active)
65 | CCN(C[C@H]1N[C@@](Cc2ccccc2)(C(=O)OC)[C@H]2C(=O)N(Cc3ccccc3)C(=O)[C@@H]12)C(=O)c1ccc(C)cc1 | 0.772%
66 | COc1cc2c(cc1OC)C(C)N(S(=O)(=O)c1cnc(Cl)c(Cl)c1)CC2 (centres undefined) | 80.7% (active)
67 | COc1ccc(N2CCN(CCNC(=O)Nc3cc(Cl)ccc3Cl)CC2)cc1 | 14.4%
68 | O=c1c(/C=N/O)coc2ccc(Cl)cc12 | 9.78%
69 | COc1ccc2[nH]c(C(=O)N/N=C/c3cc(OC)c(OC)c(OC)c3)cc2c1 | 11.4%

Row | SMILES | inhibition
70 | CCOc1cc2[nH]c(=S)n(Cc3ccc(C(=O)NCCOC)cc3)c(=O)c2cc1OCC | 19.2%
71 | O=C1C(=O)N(CC2COc3ccccc3O2)c2ccccc21 (centres undefined) | 26.1%
72 | Cc1ccc(C(=O)/C=C/c2c(C)nn(-c3ccccc3)c2Cl)cc1 | 7.37%
73 | Cc1cc(NC(=O)CCC(=O)N(c2cccc(F)c2)C(C(=O)NC2CCCC2)c2ccncc2)no1 (centres undefined) | -20%
74 | CCN1CCN(c2nc(Nc3cc(OC)ccc3OC)nc(Nc3cc(OC)ccc3OC)n2)CC1 | 56.2% (active)
75 | CCOC(=O)c1c(NC(=O)c2ccc(S(=O)(=O)N(C)CC3CCCO3)cc2)sc2c1CC(C)(C)NC2(C)C (centres undefined) | 79.5% (active)
76 | COCc1cc(C)n(CC(=O)NCC2CCCO2)c(=O)c1C#N (centres undefined) | -12.8%
77 | Cc1ccc(N2C(=O)c3ccccc3C2(O)c2ncc[nH]2)cc1 (centres undefined) | 11%
78 | COC(=O)[C@@H]1C[C@@]2(O)[C@H](O)[C@H](O)[C@H](O)C[C@H]2N1Cc1ccc(C)s1 | 7.36%
79 | COc1ccc(N=C2SC(C(=O)Nc3ccc(F)cc3)CC(=O)N2C)cc1 (centres undefined) | 15%
80 | CC(=O)Nc1ccc(CN2CCN(Cc3ccc(F)c(F)c3)C(CCO)C2)cc1 (centres undefined) | -4.68%
81 | O=C(CCCN1C(=O)/C(=C/c2ccco2)SC1=S)Nc1ccccc1 | 68.6% (active)
82 | O=C(CSc1nnc(CNC(=O)c2ccc(F)cc2)o1)Nc1ccc2c(c1)OCO2 | 5.86%
83 | COC(C[C@@H](O)[C@H](C)[C@H](O)COCc1ccccc1)OC | 26.1%
84 | O=C(CCCCCN1C(=O)c2cccc3cccc(c23)C1=O)NCc1ccco1 | 2.52%
85 | CCOc1cc(CNCc2ccccn2)ccc1OCC(=O)NC(C)(C)C | -2.81%
86 | CCOC(=O)C1C(c2ccc(OC)c(OC)c2)c2c([nH][nH]c2=O)CC1(C)O (centres undefined) | -7.74%
87 | O=C(CCc1nnc(Cc2ccc3c(c2)OCO3)o1)NCCc1ccccc1Cl | 6%
88 | COc1ccc(NC(=O)CS(=O)(=O)c2ccccc2)cc1 | -16.7%
89 | Cc1ccc(Nc2nnc(SC(C)C(=O)NC3CC3)s2)cc1 (centres undefined) | 22.3%
